From PubChem
This is a sample that favours compounds with a hit; in the whole collection about 3.8% have one here.
esBAF inh: SWI/SNF esBAF complex inhibition; reporter increase, % at 12.5 µM; mouse ES cells, Bmi1-luciferase knock-in reporter, 24 h; 100% = twice the neutral-well signal; actives 2% (n = 350,000); in the data active = activation above about 40%; inconclusive = no clear call, values can overlap the other calls;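 also: 0% = median of the plate's neutral control wells and 100% = double that signal; a rise in the Bmi1 reporter signal indicates esBAF inhibition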
HSF-1 act: increases HSF-1 driven luciferase reporter signal. NIH3T3-HGL HSF-1 luciferase reporter, MG132, 8 h; 100% = twice DMSO control signal. activation, % at 9 µM. AID 504408. actives 1.7% (n = 300,000);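 active = mean replicate activation of at least 50% with a set share of replicates each reaching 50%; inconclusive = only one of those two conditions met; inactive = mean below 50% and too few replicates reaching it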;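 also: 0% = median of the neutral control wells and 100% = twice that signal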
HSF1 inhib: HSF1 inhibition | NIH3T3-HGL HSE-luciferase, MG132-induced, luminescence 8 h; active compounds read low | activity change, negative = inhibition, % at 7.5 µM (by protocol) | actives 0.77% (n = 300,000) | AID 2098;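 active = more than half of replicate wells show activity change below -50%, luminescence cut by over half; inconclusive = some wells, but at most half, below -50%; inactive = no replicate well below -50%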;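 also: luciferase reports HSF-1 transcriptional activity via heat shock element; 0% = median of DMSO wells and -100% = zero luminescence signal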
Wnt act: activates Wnt/beta-catenin signaling in a reporter cell assay; activator, plate reader; activation, % at 9.35 µM; actives 1.2% (n = 300,000); in the data active = activation above about 30%, passing the limit was not always enough; inconclusive = no clear call, values can overlap the other calls;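 also: 0% = neutral control wells and 100% = positive control wells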
MITF TRPM1 HTS: MITF TRPM1 promoter activation in melanoma cells; SK-MEL-5 TRPM1-promoter luciferase, 24 h; % of positive control, neutral wells = 0; activation, % at 12.5 µM; actives 0.75% (n = 300,000); AID 588334;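 active = mean activation of at least 80% with every replicate also reaching 80%; inconclusive = mean reaches 80% but some replicate falls short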;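 also: 0% = neutral control wells and 100% = parthenolide positive control wells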
* = called active by the depositor; ? = inconclusive; · = not tested or not shown.

SMILES | esBAF inh | HSF-1 act | HSF1 inhib | Wnt act | MITF TRPM1 HTS
O=C(Nc1ccccc1)OCCCc1ccccc1 | 57* | 31 | 24 | ? | 56
FC(F)(F)c1ccccc1Cc1c(-c2ccc(Cl)cc2)nc2ccc(Br)cn12 | 42* | · | · | 0 | ·
O=C(C[C@H]1CC[C@H](NC(=O)Nc2cc(F)ccc2F)[C@@H](CO)O1)NCCCN1CCOCC1 | 0 | · | · | · | ·
O=C(Nc1ccc(Cl)cc1Cl)c1csc(-c2cccnc2)n1 | 64* | 33 | 8 | -1 | 27
Clc1ccc(/C=N/Nc2ncnc3nc[nH]c23)cc1 | 11 | 27 | 19 | 0 | 187*
S=C(NCCc1ccc(Cl)cc1)NC1CCCCC1 | 63* | 58* | 30 | 15 | 89*
COc1ccc(NC(=O)/C(=C/c2ccc(OC(C)=O)c(OC)c2)NC(C)=O)cc1 | · | 1 | 2 | 0 | 7
O=C(Nc1nc2cc3c(cc2s1)OCCO3)C1=COCCO1 | -85 | -75 | -66* | -17 | -91
Cc1cc(-c2nnc(CCC(=O)N(CC3CCC3)CC3CCCO3)o2)no1 (configuration not stated) | 47* | 7 | 7 | -1 | 32
CC(C)(C)/C(O)=C(/C#N)c1nc2ccccc2[nH]1 | · | 3 | 2 | · | -7
c1csc(-c2cn3ccc4ccccc4c3n2)c1 | 72* | ? | 26 | 23 | 17
COc1ccc(-n2c(SCC(=O)Nc3ccc(C(N)=O)cc3)nc3ccccc3c2=O)cc1OC | 5 | 60* | 17 | 4 | -9
C[C@H]1CCCCO[C@@H](CN(C)Cc2ccccc2)[C@@H](C)CN([C@@H](C)CO)C(=O)c2cc(NS(=O)(=O)c3cccs3)ccc2O1 | 3 | · | · | · | ·
COc1ccc(Cl)cc1NC(=O)CN(C)C(=O)Cn1c(=O)oc2ccccc21 | -8 | -68 | -58* | 1 | -6
CCCCNc1c(-c2cccc(-c3ccc(OC)cc3)c2)nc2ccc(C)cn12 | 12 | -6 | 2 | 9 | -1
CCCNC(=O)Nc1ccc2c(c1)C(=O)N(C)C[C@H](OC)[C@@H](C)CN(Cc1ccc(-c3ccccn3)cc1)[C@H](C)CO2 | 42* | · | · | · | ·
N/C(=N\OC(=O)COc1ccc(Cl)cc1Cl)c1cccnc1 | 56* | 93* | 49 | 30 | 142*
CSCCC(NC(=O)OC(C)(C)C)C(=O)Oc1ccc2c(=O)c(-c3ccc4c(c3)OCCO4)coc2c1 (configuration not stated) | -5 | · | · | 37* | ·
C=CCNc1cc(C)oc(=O)c1C(=O)CC | · | 22 | 5 | -2 | -6
CCOC(=O)C(CC)(CC)C(=O)/C=C/c1cccc(Br)c1 | 9 | 251* | 159 | · | -29
O=C(Nc1cccc(Cl)c1)c1ccc2sc([C@H]3C[C@H](O)[C@@H](CO)O3)nc2c1 | 67* | · | · | -1 | ·
Cn1c(O)c(/C=N/NC(=O)c2cc3ccccc3cc2O)c2ccccc21 | 47* | 9 | 9 | 8 | ·
COc1ccc(-c2cc3cc(OC)c(OC)cc3cn2)cc1 | 68* | · | · | ? | 72
O=C(COc1ccc(Cl)cc1Br)NC(=O)NC1CCCC1 | 72* | · | · | 54* | 152*
O=C(CCCCCNc1nc(=S)[nH]c2ccccc12)NCc1ccccc1Cl | · | 3 | 1 | 7 | ·
SMILES | esBAF inh | HSF-1 act | HSF1 inhib | Wnt act | MITF TRPM1 HTS
CSc1ccccc1NC(=S)Nc1ccc(S(N)(=O)=O)cc1 | · | 54* | 13 | 1 | -4
Cc1cc(NC(=O)c2cc(C3CC3)on2)no1 | 49* | 12 | 9 | 1 | ·
COc1ncccc1-c1nnn(-c2ccc(C)cc2)n1 | ? | 19 | 27 | 39* | 57
C[C@@H]1CN([C@@H](C)CO)C(=O)Cc2cc(NC(=O)C3CC3)ccc2O[C@@H]1CN(C)Cc1ccc(C(=O)O)cc1 | -6 | · | · | · | ·
O=C(C[C@@H]1C=C[C@H](NC(=O)C2CCC2)[C@H](CO)O1)NCC1CC1 | -1 | · | · | · | ·
Cc1cccc(C)c1NC(=O)c1cnn(-c2ccccc2)c1C | -3 | 41 | 12 | 2 | ·
O=C(NCC[C@H]1CC[C@H](NC(=O)c2cccnc2)[C@H](CO)O1)Nc1ccc(C(F)(F)F)cc1 | -2 | · | · | · | ·
COC(=O)c1c(NC(=O)Cc2ccccc2)sc2c1CCN(C(C)C)C2 | -10 | -3 | -3 | 2 | ·
Cc1ccc2c(CN(C)Cc3cccc(F)c3)cc(=O)oc2c1C | 50* | 30 | 18 | 6 | 35
CN(C)CCCNc1ncnc2c1c(-c1ccccc1)cn2-c1ccccc1 | 3 | -4 | -2 | -8 | 22
C#CCNC(=O)c1csc([C@@H]2O[C@H](CO)[C@@H](O)[C@H]2O)n1 | -9 | · | · | 0 | ·
O=C(C[C@H]1CC[C@@H](NS(=O)(=O)c2cccc(F)c2)[C@H](CO)O1)N1CCCCC1 | -3 | · | · | · | ·
